# According to PubChem BioAssay (Tox21):
# Records with an inconclusive call do not appear. Where a call stands in place of a potency, no number is given. Values without a mark were called inactive. The source made the active and inactive calls. The call rests on the fitted dose curve.
# Assay: qHTS assay for small molecule agonists of the p53 signaling pathway - cell viability (AID 651633);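 further: p53RE-bla HCT reporter cells with a stable beta-lactamase p53 reporter; nearly all actives have a fitted effect of over 30% in size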
# Conditions: p53RE-bla HCT-116 viability, ATP luminescence, 16 h; series mostly up to 83.3 µM
# In short: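 p53RE-bla cells were treated with compound for 16 hours at 37 C. Cytotoxicity was then measured as CellTiter-Glo luminescence after 30 min at room temperature.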
Compound,Potency,"activity change, negative = cytotoxicity"
Cc1cc(NS(=O)(=O)c2ccc(N)cc2)nc(C)n1,inactive,–
CN(C)C(=O)NC1(c2ccccc2)CCN(CCC[C@]2(c3ccc(Cl)c(Cl)c3)CCCN(C(=O)c3ccccc3)C2)CC1,inactive,–
O=C(O)C(=O)Cc1c[nH]c2ccccc12,inactive,–
CCCCNc1cc(C(=O)O)cc(S(N)(=O)=O)c1Oc1ccccc1,inactive,–
NC(Cc1ccc(F)cc1)C(=O)O (centres undefined),–,33% [at 8.08 µM]
CCCCOc1cc(C(=O)NCCN(CC)CC)c2ccccc2n1,inactive,–
C[C@]12C(=O)OC(=O)[C@H]1[C@H]1C=C[C@@H]2C1,inactive,–
CCCCc1ccc2nc(NC(=O)OC)[nH]c2c1,inactive,–
CCC1(C)NC(=O)NC1=O (centres undefined),inactive,–
OCC(CBr)(CBr)CBr,inactive,–
NNS(=O)(=O)c1ccc(Oc2ccc(S(=O)(=O)NN)cc2)cc1,inactive,–
C=CCCC=C,inactive,–
COc1cc(N)c(Cl)cc1C(=O)NC1CCN(Cc2ccccc2)CC1,inactive,–
CCOC(=O)C1CC(=O)C(=C(O)C2CC2)C(=O)C1 (centres undefined),inactive,–
OCCN(CCO)c1ccccc1,inactive,–
CC(CNC1CCCCC1)OC(=O)c1ccccc1 (centres undefined),inactive,–
C[C@@H](N)C(=O)O,inactive,–
ICCc1ccccc1,inactive,–
Cc1cccc(C)c1NC(=O)CN1CCCCCC1,inactive,–
O=S(=O)(O)C(F)(F)F,inactive,–
CCOC(=O)NCCC[Si](OCC)(OCC)OCC,inactive,–
CCN(CC)CCNC(=O)COc1ccc(Cl)cc1,inactive,–
CCCN(CCC)C(=O)C(CCC(=O)O)NC(=O)c1ccccc1 (centres undefined),inactive,–
Cc1ccc([N+](=O)[O-])cc1Cl,inactive,–
